Experimental data: ChEMBL document CHEMBL4513216, “Probing the Open Global Health Chemical Diversity Library for Multistage-Active Starting Points for Next-Generation Antimalarials” (ACS Infect Dis, 2020)
Out of some 69,000 compounds screened, about 8,600 (12%) showed an effect of 50% or more. Shown is part of a subset that was picked to be rich in strong results.

System: Plasmodium berghei
Assay: Screen against P. berghei liver stage (PbLuc), transformed with Luciferase, at 10uM
Format: functional, HepG2
Settings: tested at 10 uM

Question: With `Cc1ccc(NC2CCN(C(=O)COc3cccc(F)c3)CC2)nn1` as the compound, how does the INHIBITION read?
Answer: 4.52%

Question: With `COc1cccc2c1ccn2CCNC(=O)CCNc1ncccn1` as the compound, how does the INHIBITION read?
Answer: 38.5%

Question: How did the INHIBITION turn out when `COc1ccccc1OCCc1cc(C2CCNC2)n[nH]1` (centres undefined) was run?
Answer: 41.2%

Question: How did the INHIBITION turn out when `O=C(c1ccc(NC2CC2)nc1)N1CCCC(n2ccnc2)C1` (centres undefined) was run?
Answer: 31.32%

Question: With `Cc1cc(CC(C)NC2CCSCC2)[nH]n1` (centres undefined) as the compound, how does the INHIBITION read?
Answer: 22.7%

Question: For `Cc1cccc(CN2CCC3(CCN(c4ncccn4)C3)C2=O)c1` (centres undefined), which INHIBITION is on record?
Answer: -23.3%

Question: For `O=C(C[S+]([O-])Cc1c(F)cccc1Cl)N1CCc2sccc2C1` (centres undefined), which INHIBITION is on record?
Answer: -10.9%

Question: How did the INHIBITION turn out when `COC1CCN(C(=O)C2CCCC2)CC(=O)N(C)c2ccccc21` (centres undefined) was run?
Answer: 33.6%

Question: For `Cc1ccc(NC2CCN(C(=O)C(C)n3cncn3)CC2)nn1` (centres undefined), which INHIBITION is on record?
Answer: -19.4%

Question: For `CSc1ncc(Cl)c(C(=O)NC(Cc2ccccc2)C(=O)O)n1` (centres undefined), which INHIBITION is on record?
Answer: 36.7%

Question: Which INHIBITION does the source give for `Cc1nc(C)n(CC2CCCN2Cc2cn3cc(Cl)ccc3n2)n1` (centres undefined) here?
Answer: 15.3%

Question: `CN(Cc1nnc(C2CC2)n1C)C1CCN(Cc2ccccc2F)C1` (centres undefined) was tested. Which INHIBITION did it give?
Answer: -3.19%

Question: Which INHIBITION does the source give for `Cc1nc(CCNC(=O)c2cc(C(C)C)nn2C)sc1C` here?
Answer: 81%

Question: How did the INHIBITION turn out when `Cc1nc[nH]c1CN1CCOC(c2ccc(Cl)c(Cl)c2)C1` (centres undefined) was run?
Answer: 69.4%

Question: For `CNC(=O)[C@@H](C)NC(=O)c1cc(-c2ccc(F)cc2)c(C)s1`, which INHIBITION is on record?
Answer: 12.4%

Question: Which INHIBITION does the source give for `COCCN1CC(=O)c2sc(NC(C)C)nc2C1` here?
Answer: 39.7%

Question: How did the INHIBITION turn out when `COCCCC(=O)Nc1cc(Cl)c(Cl)cn1` was run?
Answer: 79.8%

Question: `CS(=O)(=O)Cc1noc(CN2CCN(c3ccccc3Cl)CC2)n1` was tested. Which INHIBITION did it give?
Answer: 45.7%

Question: `O=C(Cc1ccccn1)NCC1OCCc2cn(CC3CC3)nc21` (centres undefined) was tested. Which INHIBITION did it give?
Answer: 3.25%

Question: How did the INHIBITION turn out when `COc1ccc(-c2cc3nc(CCNC(=O)CN(C)C)nn3cn2)cc1` was run?
Answer: 19.4%

Question: Which INHIBITION does the source give for `c1cnc(N2CCOCC3(CCCN(CC4CC4)C3)C2)cn1` (centres undefined) here?
Answer: 26.8%

Question: How did the INHIBITION turn out when `CCc1cnc2c(c1Nc1ccc(OC)cc1)c(=O)n(C)c(=O)n2C` was run?
Answer: -50.5%

Question: Which INHIBITION does the source give for `O=C(O)C1(Oc2cccc(F)c2)CCN(C2CCOCC2)CC1` here?
Answer: -15.2%

Question: For `Fc1ccc(OCc2noc(CN3CCc4cncnc4C3)n2)cc1`, which INHIBITION is on record?
Answer: 50.4%

Question: With `CC(C)OCCCNS(=O)(=O)c1ccc2c(c1)NC(=O)C(C)O2` (centres undefined) as the compound, how does the INHIBITION read?
Answer: -4.87%

Question: For `N#Cc1cccc(CN2C[C@H](OCC3CCOCC3)[C@H]3COC[C@H]32)c1`, which INHIBITION is on record?
Answer: 19.5%

Question: `O=C(c1[nH]nc(C2CC2)c1Cl)N1CCCC1` was tested. Which INHIBITION did it give?
Answer: -46.7%

Question: Which INHIBITION does the source give for `CC(C)Cc1nc(CN2CCOC(Cn3cccn3)C2)no1` (centres undefined) here?
Answer: 28.8%

Question: For `Nc1nnc(CCCn2nnc(-c3ccccc3F)n2)s1`, which INHIBITION is on record?
Answer: 44.7%

Question: Which INHIBITION does the source give for `CCn1ncc2c1CN(CCc1cccc(Cl)c1)CC2COC` (centres undefined) here?
Answer: 59.3%

Question: How did the INHIBITION turn out when `Cc1ccc(Oc2cc(F)ccc2O[C@@H]2CCC[C@@H](N)[C@H]2O)cc1` was run?
Answer: 94.1%

Question: For `c1csc(CN2CCc3onc(Cn4cccc4)c3C2)c1`, which INHIBITION is on record?
Answer: 2.41%

Question: For `CN(C)CCN1CCO[C@H]2CCN(C(=O)c3cccs3)CC[C@@H]21`, which INHIBITION is on record?
Answer: 54.1%

Question: `Cc1ccc(C2CSCCN2C(=O)c2cnsn2)o1` (centres undefined) was tested. Which INHIBITION did it give?
Answer: 8.46%

Question: With `Oc1cccc(CN2C[C@@H]3CC[C@H]2CN(Cc2ccc(F)cc2)C3)c1` as the compound, how does the INHIBITION read?
Answer: 39.5%

Question: With `Cc1ccc2[nH]c(CNC(=O)C3CC4(CCNCC4)CN3C)nc2c1C` (centres undefined) as the compound, how does the INHIBITION read?
Answer: 66.3%

Question: How did the INHIBITION turn out when `COc1cnc(CSc2nnc(C)s2)cc1OCC(=O)NC1CCCC1` was run?
Answer: 43.3%

Question: For `Cc1cnn(CC(C)NCc2nc(-c3cccnc3)no2)c1` (centres undefined), which INHIBITION is on record?
Answer: 15.1%

Question: With `CCn1cnnc1CNC(=O)NC(C)c1cccs1` (centres undefined) as the compound, how does the INHIBITION read?
Answer: 31%

Question: With `CCn1ncc(C(=O)NCc2ccc(C)c(OC)c2)c1C(F)(F)F` as the compound, how does the INHIBITION read?
Answer: 46.7%

Question: Which INHIBITION does the source give for `CCn1ncc2c1CN(C(=O)Cc1ccccn1)CC2COC` (centres undefined) here?
Answer: 18.3%

Question: With `O[C@@]1(CNCC2(Cn3cccn3)CC2)CCCN2CCCC[C@@H]21` as the compound, how does the INHIBITION read?
Answer: 1.56%

Question: How did the INHIBITION turn out when `Cc1cccc(CN2CCN(C(=O)c3cccnc3O)CC2)c1` was run?
Answer: 11.2%

Question: With `O=C(c1ccnc(NC2CC2)c1)N1CCCC1c1cccc(Br)c1` (centres undefined) as the compound, how does the INHIBITION read?
Answer: -96.5%

Question: How did the INHIBITION turn out when `O=C(CN1CCCC1c1noc(C2CC2)n1)N1CCc2ccccc21` (centres undefined) was run?
Answer: 7.08%

Question: With `CC(=O)c1ccc(N2CCCC(CO)(Cc3ccccc3F)C2)nc1` (centres undefined) as the compound, how does the INHIBITION read?
Answer: 50.3%

Question: Which INHIBITION does the source give for `CC(=O)c1ccc(OCC(C)O)cc1O` (centres undefined) here?
Answer: 47.1%

Question: For `NS(=O)(=O)CCNC(=O)c1ccc(-c2ccc(F)cc2)cc1F`, which INHIBITION is on record?
Answer: -33.2%

Question: `CC(=O)N1CCC(Cc2cnc(C(=O)N3CCCC3)cn2)C1` (centres undefined) was tested. Which INHIBITION did it give?
Answer: 7.52%

Question: `CN(Cc1ccc2c(c1)OCO2)Cc1nc(-c2ccco2)no1` was tested. Which INHIBITION did it give?
Answer: 15%

Question: `CCc1nc(C)c(C(=O)N2C[C@@H](C(=O)O)[C@H](C3CC3)C2)s1` was tested. Which INHIBITION did it give?
Answer: 63%

Question: How did the INHIBITION turn out when `Cc1cc(N2CCCN(C(=O)Cc3cccnc3)CC2)ccn1` was run?
Answer: 58.6%

Question: With `O=C(CC1CC1)N1CCC2(COCc3cnc(-c4cccnc4)nc32)C1` (centres undefined) as the compound, how does the INHIBITION read?
Answer: 42.1%

Question: Which INHIBITION does the source give for `CC(C)N(CCCNC(=O)C1CCCN(C(N)=O)C1)S(C)(=O)=O` (centres undefined) here?
Answer: 36.5%
